Screen size: about 86,000 compounds; about 1,200 (1.4%) were called active. Cut-off read from the data, not from the text of the source: active = activity above about 200%; inactive = the rest. The full list was thinned out, with actives kept by preference.

In the experiment the target is Estrogen receptor (Homo sapiens) (UniProt P03372). Put plainly: enhancers of ERα–SRC-1 coactivator binding, primary screen, biochemical, TR-FRET, ERα LBD, low estradiol (AID 639).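 Note: binding measured in presence of low estradiol as agonist stimulus; 0% = peptide alone without receptor and 100% = receptor with peptide.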 Particulars: TR-FRET ERalpha-LBD/SRC-Cy5 coactivator binding, 2 h; at 25.6 µM; hits give high values; 100 = basal binding, no effect. Background: Time-resolved FRET reads energy transfer from a long-lived donor to a nearby acceptor.
Estrogen receptor (Homo sapiens), sequence (P03372 whole entry, looked up, the tested form may be a part): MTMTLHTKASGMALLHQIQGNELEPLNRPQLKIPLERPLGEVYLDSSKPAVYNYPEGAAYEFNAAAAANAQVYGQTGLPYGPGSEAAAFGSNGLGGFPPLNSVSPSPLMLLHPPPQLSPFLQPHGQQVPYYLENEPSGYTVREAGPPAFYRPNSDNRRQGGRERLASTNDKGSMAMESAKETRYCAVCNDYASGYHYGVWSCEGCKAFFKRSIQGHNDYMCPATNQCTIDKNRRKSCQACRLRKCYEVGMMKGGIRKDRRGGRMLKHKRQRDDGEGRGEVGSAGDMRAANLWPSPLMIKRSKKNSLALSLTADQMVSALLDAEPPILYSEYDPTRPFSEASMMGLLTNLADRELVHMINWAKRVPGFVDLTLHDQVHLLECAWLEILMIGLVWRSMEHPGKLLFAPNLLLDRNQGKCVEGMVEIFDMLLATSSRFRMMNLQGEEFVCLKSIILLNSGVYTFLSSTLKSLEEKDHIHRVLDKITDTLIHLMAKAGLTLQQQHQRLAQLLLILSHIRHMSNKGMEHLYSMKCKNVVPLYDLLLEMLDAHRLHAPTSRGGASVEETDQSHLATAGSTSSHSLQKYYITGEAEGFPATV
As to `CCOCc1nnc(NC(=O)CSc2ccc(C)cc2)s1`, the coactivator binding (% of control) was 102% (inactive).

On to `Cc1cc(C)n(-c2nc(O)cc(=O)[nH]2)n1`, for which the coactivator binding (% of control) is 103% (inactive). As to `COc1ccc(-c2ccc(-c3noc(-c4ccncc4)n3)c(OC)n2)cc1`, the coactivator binding (% of control) is 107% (inactive). As for `c1ccc(CCn2nnnc2CN2CCN(C3CCCC3)CC2)cc1`, the coactivator binding (% of control) is 110% (inactive). With `COc1ccc(C(C)=O)cc1CN1C(=O)NC2(CCCCC2C)C1=O` (stereo unspecified) the figure was 128% (inactive). As for `O=C(NCCCN1CCCCCC1)c1ccc(N2CCCC2=O)cc1`, the figure is 588% [fluorescence artefact?] (active); as for `Cc1cc(C)n(C(=O)CCNC(=O)c2ccccc2Cl)n1`, 100% (inactive); as for `COCCn1c(SCc2nnc(-c3ccc(OC)c(OC)c3)o2)nc2sc3c(c2c1=O)CCC3`, 94.4% (inactive). As for `COC(=O)c1cc(OC)ccc1-c1ccc(OC)cc1`, the figure is 117% (inactive); as for `CCOc1nc(-c2ccc(OC)cc2)ccc1-c1noc(-c2cc(OC)c(OC)c(OC)c2)n1`, 239% (active).

As to `CCCCCCC12CCC(C(=O)O)(CC1)CC2`, the coactivator binding (% of control) is 104% (inactive). Regarding `COc1ccc(OC)c(C(=O)CSc2nnc(-c3cccs3)o2)c1`, the coactivator binding (% of control) is 125% (inactive). With `CCOc1ccccc1NC(=O)C1CCCN(C(=O)Nc2ccccc2)C1` (stereo unspecified) the figure was 92.4% (inactive). Regarding `CCCCc1nc(NCCN)c(C#N)c2c1CSC(C)(C)C2`, the coactivator binding (% of control) was 85.4% (inactive).

Consider `CCOC(=O)Cc1csc(NC(=O)CSc2nnc(-c3cccnc3)n2Cc2ccco2)n1`, for which the coactivator binding (% of control) is 114% (inactive). With `Nn1cnnc1N/N=C/c1cc([N+](=O)[O-])c(Cl)cc1Cl` the figure was 600% [fluorescence artefact?] (active); with `CC(C)c1nc(-c2ccccn2)no1`, 105% (inactive). As for `COc1ccc(C(=O)N2CC3(C)CC2CC(C)(C)C3)cc1OC` (stereo unspecified), the figure is 118% (inactive); as for `CCOC(=O)c1nnn(-c2nonc2OC)c1-c1ccccc1`, 102% (inactive); as for `COc1ccc(-c2nn3c(-c4ccccc4)nnc3s2)cc1OC`, 123% (inactive). With `CC(C)C(OC(=O)c1cccs1)C(=O)NC1CCCCC1` (stereo unspecified) the figure was 115% (inactive); with `CSc1nc(N)c(C#N)c(-c2ccccc2Cl)c1C#N`, 214% [fluorescence artefact?] (active); with `Cc1ccc(-n2nc3cc(Cl)c(NC(=O)c4ccco4)cc3n2)cc1`, 112% (inactive). On to `Cc1cccc(C)c1NC(=O)CSc1nnc(-c2ccccc2)n1Cc1ccc2c(c1)OCO2`, for which the coactivator binding (% of control) was 98.5% (inactive). As for `Cc1cc(NS(=O)(=O)c2ccccc2)no1`, the figure is 122% (inactive); as for `O=C(O)CSc1nccn1-c1cccc(Cl)c1`, 100% (inactive). For the molecule `COC(=O)c1ccccc1NC(=O)Cc1ccccc1OC`, the coactivator binding (% of control) is 120% (inactive). With `O=C(NCc1ccco1)c1cc(-c2cccnc2)nc2ccc(Cl)cc12`, the coactivator binding (% of control) is 128% (inactive).

Take `Cc1ccc(NC(=O)CSc2nnc(-c3cnccn3)n2Cc2ccco2)cc1C`: the coactivator binding (% of control) is 335% (active). As for `CCOc1ccc(NC(=O)Nc2cc(C)on2)cc1`, the figure is 107% (inactive). As for `Cc1cc(=O)oc2cc(OCC3CC(c4ccccc4Cl)=NO3)ccc12` (stereo unspecified), the figure is 117% (inactive). With `O=S(=O)(NCCc1ccccc1)c1ccccc1` the figure was 245% [fluorescence artefact?] (active). For the molecule `Cc1cccc(C(=O)Nc2ccccc2N2CCN(c3ccc(F)cc3)CC2)c1`, the coactivator binding (% of control) was 97.2% (inactive). As for `COC(=O)c1nc2ccccc2s1`, the figure is 116% (inactive).

On to `CCn1c(COc2ccccc2)nnc1SCC(=O)Nc1ccc2c(c1)OCCO2`, for which the coactivator binding (% of control) is 115% (inactive). For `Cc1ccc(OCC(=O)Nc2ccc(-c3nc4ncccc4o3)cc2)cc1`, the coactivator binding (% of control) is 315% [fluorescence artefact?] (active). With `CCS(=O)(=O)c1ccc2oc(SCC(=O)N3c4ccccc4CC3C)nc2c1` (stereo unspecified) the figure was 98% (inactive). On to `CCC(C)(C(=O)NC1CCCCC1)N(C)C(=O)c1ccc2c(c1)OCO2` (stereo unspecified), for which the coactivator binding (% of control) was 107% (inactive). With `COc1ccccc1NC(=O)CSc1nc2sc(C)c(C)c2c(=O)n1Cc1ccco1`, the coactivator binding (% of control) was 225% (active). As for `COc1ccc(C(c2nnnn2C2CCCCC2)N2CCN(c3ccccc3F)CC2)cc1` (stereo unspecified), the figure is 87.6% (inactive); as for `NC(=O)c1sc2nc3c(c(-c4ccccc4)c2c1N)CCC3`, 80.3% (inactive); as for `Cc1ccc(Cn2c(NC(=O)c3ccco3)nc3ccccc32)cc1`, 316% (active). With `Fc1ccc(-n2c(Cc3ccccc3)nnc2SCc2nc(-c3ccc(Cl)cc3)no2)cc1` the figure was 95.3% (inactive). As for `CCc1nc(N2CCN(c3nc(C)cc(C)n3)CC2)c2oc3ccccc3c2n1`, the figure is 155% (inactive); as for `CCOC(=O)c1nnn(-c2nonc2-n2cccc2)c1CN1CCC(C(=O)OCC)CC1`, 114% (inactive); as for `Cc1ccc(NC(=S)NC(NC(=O)Cc2cccc3ccccc23)C(Cl)(Cl)Cl)cc1` (stereo unspecified), 77.9% (inactive).

The values are drawn from PubChem BioAssay AID639 (Emory University Molecular Libraries Screening Center, 2007).
